# Results taken from PubChem BioAssay (NCI).
# This is part of a sample that, as a whole, favours compounds with a hit. Of some 79,000 tested, about 15% had one in any assay. Values without a mark were called inactive. The source made the active and inactive calls. Cut-off read from the data, not from the text of the source: active = growth inhibition above about 70%; inactive = the rest.
# Assay: NCI Yeast Anticancer Drug Screen. Data for the cln2 rad14 strain (AID 165);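 note: 0% = growth equal to vehicle treated cultures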
# Settings: S. cerevisiae cln2 rad14 strain, at 50.0 µM, active compounds read high
# Summary of the method: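 Growth of compound-exposed yeast (cln2 rad14 genotype) measured and expressed as inhibition relative to vehicle.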
row,Structure (SMILES),growth inhibition
1,OC1C2COc3nc4ccccc4n3C(O2)C1O (stereo not given),33.6%
2,CN(C)CC1Cc2ccsc2C1=O (stereo not given),99.5% (active)
3,CCCC(O)C[N+](=O)[O-] (stereo not given),4.5%
4,CC1=NC(C)=C(/C(C)=N/NC(=O)c2ccccc2O)C(C)/C1=C(/C)NNC(=O)c1ccccc1O (stereo not given),62%
5,O=[N+]([O-])c1cccc(S(=O)(=O)N/N=C/c2cc(I)cc([N+](=O)[O-])c2O)c1,7.85%
6,CNC(=O)OC(C)CN1c2ccccc2Sc2ccc(Cl)cc21 (stereo not given),86.5% (active)
7,O=[N+]([O-])c1ccc(NSc2ccccc2)cc1,90.6% (active)
8,CCOc1ccc2c(c1)nc1ccccc1[n+]2CC,56.4%
9,O=C1C=CC(=O)c2c(O)c(N3CCN(CCO)CC3)c(Cl)c(O)c21,86.8% (active)
10,O=C1CSC(c2cccc([N+](=O)[O-])c2)N1c1ccc(-c2ccc(-n3c(-c4ccccc4)nc4ccccc4c3=O)cc2)cc1 (stereo not given),34%
11,CCC(=O)c1ccc2ccc3ccccc3c2c1,-7.25%
12,N#CSCc1c(Cl)cccc1Cl,64.5%
13,O=[N+]([O-])/C(C(Cl)=C(Cl)Cl)=C(/Sc1ccccc1)N1CCOCC1,89.2% (active)
14,COc1c2occc2c(OC)c2c(C)c(C(=O)OCCN3CCOCC3)oc12,19.4%
15,COc1cnn(-c2ccccc2)c(=O)c1SCc1ccc(Cl)c(Cl)c1,49.9%
16,COc1ccc(/C=C/c2c[n+]([O-])ccc2[N+](=O)[O-])cc1,38.4%
17,CS(=O)(=O)OCCCN(CCCOS(C)(=O)=O)c1ccc(C=Nc2ccc(-c3csc(COc4ccc(Br)cc4Br)n3)cc2)cc1,85.8% (active)
18,O=C(Nc1ccccc1-c1nn(C(=S)Nc2ccccc2)c(=S)n(C(=S)Nc2ccccc2)c1=O)C(F)(F)F,17.2%
19,Cc1ccc(N=C(N)NN=C(c2ccc(Cl)cc2)c2ccc(Cl)cc2)cc1,98% (active)
20,Cc1cccc(C)c1N1C(=O)C(=O)C(c2nc3ccccc3s2)/C(=N/NC(=O)c2ccccc2O)C1=O (stereo not given),69.5%

row,Structure (SMILES),growth inhibition
1,CN(C)CC1CC/C(=C\c2ccc(O)cc2)C1=O (stereo not given),77.6% (active)
2,CCCCCC=C(c1cc(Br)cc(C(=O)O)c1O)c1cc(Br)cc(C(=O)O)c1O,67.1%
3,CCS(CC)(CC)CC1CCCC2=CCC(P(=O)(c3ccccc3)c3ccccc3)CC21 (stereo not given),24.2%
4,Cc1c[n+](=O)c2ccccc2n1[O-],70.8% (active)
5,O=C1CC(=S)NC(=S)N1,-26%
6,CC1=NN(C(=O)c2ccc(Cl)cc2)C(=O)C1N=Nc1ccc(S(=O)(=O)Nc2ncccn2)cc1 (stereo not given),19.4%
7,COC(=O)c1cc(=O)n(-c2ccccc2OC)c(SC)n1,49.4%
8,CCCCN(CCCC)Cc1ccc(NC(C(=O)c2ccccc2)c2ccccc2)cc1 (stereo not given),97.2% (active)
9,Cn1cc(/C=C/[N+](=O)[O-])c2ccc(OCc3ccccc3)cc21,17.5%
10,O=C(c1ccc([N+](=O)[O-])cc1)N1CCCSC1=S,27.2%
11,CCCCCCCCC(=O)NCCN(CCN)C(=O)CCCCCCCC,89.9% (active)
12,Cc1nc2sc3c(c2c2nnnn12)CCCC3,-6.5%
13,CCC(CC)(C(=O)Nc1ccc2c(c1)c(=O)c1ccccc1n2C)C(=O)Nc1ccc2c(c1)c(=O)c1ccccc1n2C,73% (active)
14,Cc1ccccc1N1CCN(c2c3c(nc4ccccc24)CCCCC3)CC1,96.4% (active)
15,O=C(Nc1ccccc1)c1cc(Cl)ccc1O,58.5%
16,CCCCCCCCCCCCCCCCCCOP(=O)([O-])OC1CC[N+](C)(C)CC1,90.2% (active)
17,CN(C)c1ccc(C(O)(Cc2cccc(C#N)c2)c2ccc(N(C)C)cc2)cc1,66%
18,CC(=O)N1CCC(Cc2ccccc2)CC1,56.9%
19,O=[N+]([O-])c1ccc(-n2ncc3cccnc32)c([N+](=O)[O-])c1,46.9%
20,CC(C)OC(=O)c1ccc(NCC2=CC(=O)C=CC2=O)cc1Cl,91.2% (active)
